± gives the standard deviation.
Test system: MILI (PIWIL2) piRISC loaded with piRNA #1 (26 nt)
Experiment: pre-steady-state target cleavage rate (min^-1); guide: piRNA #1 5'p-UGAGGUAGUAGGUUGUAUAGUAUCCA; MIWI and MILI are mouse PIWI proteins and EfPiwi is from a freshwater sponge; tags in brackets are library labels; higher = faster piRNA-guided slicing of the target
Details: auxiliary factor: 500 nM mouse GTSF1
Method in brief: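 For Cleave-'n-Seq, a transcribed, DNA-blocked target RNA library […] met 1 nM active affinity-purified piRISC with one synthetic guide at 33 °C for 0–8 or 0–960 min in HEPES–potassium acetate buffer, with or without 500 nM GTSF1 partner protein. Uncleaved targets were sequenced and normalised to depth and weakly complementary targets, with three trials pooled and k3 capped at 0.0001 min^-1. A burst-and-steady-state fit supplied the pre-steady-state cleavage rate.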
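Further: 1 nM active piRISC with 0.1 nM target library at 33 °C single turnover.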

Q: Which “pre-steady-state target cleavage rate” value does the source give for GGAGUGGAUAGAUUACAACCUACUACCUCA here?
A: Its value is 0.0915 ± 0.01.

Q: For GGAGAGGAUUCUAUUCAACCUACUACCUCA, which “pre-steady-state target cleavage rate” value is on record?
A: Its value is 0.174 ± 0.013.

Q: Which “pre-steady-state target cleavage rate” value does the source give for GGAGACCUAUCUAUACAACCUACAAGCUCA here?
A: Its value is 0.0435 ± 0.012.

Q: How did the “pre-steady-state target cleavage rate” value turn out when GGAGACCUAUGUAUUCAACCUACUAGCUCA was run?
A: Its value is 0.0092 ± 0.0033.

Q: With GGAGACCUAUGAAUACAACCUACUACCAUCA as the sequence, how does the “pre-steady-state target cleavage rate” value read?
A: The value was 0.00646 ± 0.0026.

Q: GGAGACCAUACUAAACAACCUUCUACCUCA was tested. Which “pre-steady-state target cleavage rate” value did it give?
A: The value was 0.00805 ± 0.0035.

Q: For GGAGUGGAUACUAUAGUUCCUACUACCUCA, which “pre-steady-state target cleavage rate” value is on record?
A: Its value is 0.169 ± 0.0095.

Q: With GGAGACCUUACUAUUCAACCUACUACGUCA as the sequence, how does the “pre-steady-state target cleavage rate” value read?
A: Its value is 0.0709 ± 0.0096.

Q: How did the “pre-steady-state target cleavage rate” value turn out when GGAGAGGAUACUAUAGAACCUACUUCCUCA was run?
A: The value was 0.00501 ± 0.0029.

Q: With GGAGACCUAACUAUUCAACCUACUACCUGA as the sequence, how does the “pre-steady-state target cleavage rate” value read?
A: Its value is 0.0858 ± 0.03.

Q: How did the “pre-steady-state target cleavage rate” value turn out when GGAGACCUAUGAUAUCAACCUACUAACCUCA was run?
A: The value was 0.00255 ± 0.0025.

Q: How did the “pre-steady-state target cleavage rate” value turn out when GGAGACCUAUGAUAUGAACCUACUACGCUCA was run?
A: Its value is < 0.0001.

Q: GGAGAGGAUACUAAACAACCUACUACGUCA was tested. Which “pre-steady-state target cleavage rate” value did it give?
A: The value was 0.0356 ± 0.0057.

Q: Which “pre-steady-state target cleavage rate” value does the source give for GGAGACCUAUGAUAUCUACCUACUACGUCA here?
A: The value was < 0.0001.

Q: How did the “pre-steady-state target cleavage rate” value turn out when GGAGACCUAUGAUUACAACCUACUACCGCA was run?
A: Its value is 0.00418 ± 0.004.

Q: With GGAGACGAUACUAAAGAACCUACUACCUCA as the sequence, how does the “pre-steady-state target cleavage rate” value read?
A: Its value is 0.166 ± 0.011.

Q: For GGAGACCUUACUAUACUACCAACUACCUCA, which “pre-steady-state target cleavage rate” value is on record?
A: The value was 0.00617 ± 0.0026.

Q: Which “pre-steady-state target cleavage rate” value does the source give for GGAGACCAUACAAUACAAGCUACUACCUCA here?
A: Its value is 0.205 ± 0.016.

Q: How did the “pre-steady-state target cleavage rate” value turn out when GGAGACCUAUGAUUACAUCCUACUACCUCA was run?
A: Its value is 0.0102 ± 0.0027.

Q: With GGAGACCUAUGAUAACAACCUACAUACCUCA as the sequence, how does the “pre-steady-state target cleavage rate” value read?
A: Its value is 0.00403 ± 0.002.

Q: GGAGAGGAUACUAUUCUACCUACUACCUCA was tested. Which “pre-steady-state target cleavage rate” value did it give?
A: Its value is 0.179 ± 0.013.

Q: How did the “pre-steady-state target cleavage rate” value turn out when GGAGACCUAUGUAUACAACCUACCUACCUCA was run?
A: Its value is 0.0358 ± 0.0076.

Q: With GGAGACCUAUGUAUACAACCUACUACCACA as the sequence, how does the “pre-steady-state target cleavage rate” value read?
A: Its value is 0.0991 ± 0.01.

Q: For GGAGACCUAUGAUUACAACCUACUUCCUCA, which “pre-steady-state target cleavage rate” value is on record?
A: The value was 0.00303 ± 0.0022.

Q: With GGAGACCUUACUAUAAAACCUACUACCUCA as the sequence, how does the “pre-steady-state target cleavage rate” value read?
A: The value was 0.16 ± 0.019.

Q: With GGAGACCUUACUAUACAACUACUACCUCA as the sequence, how does the “pre-steady-state target cleavage rate” value read?
A: The value was 0.0157 ± 0.0032.

Q: Which “pre-steady-state target cleavage rate” value does the source give for GGAGUGGAUACUUUACAACCUAGUACCUCA here?
A: Its value is 0.0239 ± 0.0053.

Q: How did the “pre-steady-state target cleavage rate” value turn out when GGAGACCUAUGAUAUGUUCCUACACCUCA was run?
A: The value was < 0.0001.

Q: Which “pre-steady-state target cleavage rate” value does the source give for GGAGACCUAUCUCAUACAACCUACUACCUCA here?
A: Its value is 0.0664 ± 0.01.

Q: With GGAGACCUAUGAAUACAACCUCACUACCUCA as the sequence, how does the “pre-steady-state target cleavage rate” value read?
A: Its value is 0.00378 ± 0.0031.

Q: GGAGACCAUACAAUACAACCUACUACGUCA was tested. Which “pre-steady-state target cleavage rate” value did it give?
A: Its value is 0.0912 ± 0.014.

Q: How did the “pre-steady-state target cleavage rate” value turn out when GGAGACCUAUGUUUACAACCUAGUACCUCA was run?
A: Its value is 0.00404 ± 0.0027.

Q: With GGAGACCUAACAAUACUACCUACUACCUCA as the sequence, how does the “pre-steady-state target cleavage rate” value read?
A: The value was 0.0399 ± 0.013.

Q: GGAGACCUAUGAAUACAAGCUACAACCUCA was tested. Which “pre-steady-state target cleavage rate” value did it give?
A: The value was 0.018 ± 0.0032.

Q: GGAGACCUAUGUAUAUCAACCUACUACCUCA was tested. Which “pre-steady-state target cleavage rate” value did it give?
A: Its value is 0.00312 ± 0.0027.

Q: GGAGAGGAUUCUUUACAACCUACUACCUCA was tested. Which “pre-steady-state target cleavage rate” value did it give?
A: The value was 0.167 ± 0.013.

Q: Which “pre-steady-state target cleavage rate” value does the source give for GGAGACCUUACUAUACAACCUACUAGCACA here?
A: The value was 0.0607 ± 0.017.

Q: Which “pre-steady-state target cleavage rate” value does the source give for GGAGACCUAUGUAUACAACCUACUAUCCUCA here?
A: The value was 0.0887 ± 0.011.

Q: With GGAGACCUAUGUAUACUACCUACUACGUCA as the sequence, how does the “pre-steady-state target cleavage rate” value read?
A: Its value is 0.0155 ± 0.0032.

Q: Which “pre-steady-state target cleavage rate” value does the source give for GGAGACCUAUGUAUACUACCUACUACCUCA here?
A: Its value is 0.0517 ± 0.008.

From the supplement of paper PMC10338343
